A short description of this experiment: NALP1 inflammasome inhibitors in reconstituted yeast, colorimetric, S. cerevisiae, triplicate retest (AID 2071). The conditions noted are these: S. cerevisiae NALP1/ASC/caspase-1 growth, X-gal OD620, 72 h, stronger effect = higher value.

Each structure is given as a SMILES string. About 1,700 (0.61%) of roughly 280,000 compounds were called active. No stated cut-off is given here; in the data, active means inhibition mostly above about 24% (no sharp cut-off); inactive means mostly below about 32%. The sample as a whole holds a higher share of actives than the screen did.

As to `O=S(=O)(NC1CC1)c1ccc(F)c(F)c1`, the inhibition – broadly, the drop in the measured response relative to a control, in per cent – (at 10 µM unless noted) is 3% (inactive).
Take `CN(C)[C@@H]1C(=O)C(C(N)=O)=C(O)[C@@]2(O)C(=O)C3=C(O)c4c(O)ccc(Cl)c4[C@@H](O)[C@H]3C[C@@H]12`: where the note is “at 10 µM unless noted”, the inhibition is 136% (active).
For the compound `O=C(N/N=C/c1ccccn1)c1cccc(NC(=O)c2ccc(Cl)cc2)c1`, the inhibition (at 10 µM unless noted) was 8.8% (inactive).
Regarding `S=C(NCCCc1ccccc1)Nc1ccc(Br)cc1`, the inhibition (at 10 µM unless noted) is 13% (inactive).
Regarding `COc1ccc(C(=O)C2CCCN(C(=O)c3ccc(OC)o3)C2)c(C)c1` (stereo not drawn), where the note is “at 10 µM unless noted”, the inhibition was 14.5% (inactive).
For `CCC(=O)Nc1cc(C(F)(F)F)ccc1N1CCCC1`, the inhibition (at 10 µM unless noted) is 9% (inactive).
The same measure, in the same setting: the value for `CC(Sc1nncn1C)C(=O)Nc1cc(C(F)(F)F)ccc1N1CCOCC1` (stereo not drawn) was 6.8% (inactive); that for `CC(C)CC(=O)Nc1cc(C(F)(F)F)ccc1N1CCOCC1` was 39.4% (active); that for `CC(=O)c1ccc(NC(=O)c2cc(-c3cccs3)on2)cc1` was 27.2% (inactive).
The same measure, in the same setting: the value for `CN(C)CCCN(C(=O)c1ccc(S(=O)(=O)N2CCCCCC2)cc1)c1nc2ccc(Br)cc2s1` was 40.2% (active).
On the same count and under the same terms, the same measure for `CCN(CC)CCN(C(=O)c1ccc(S(=O)(=O)N2CCOCC2)cc1)c1nc2cc3c(cc2s1)OCCO3`: 6.8% (inactive).
Take `CN(C)CCCN(C(=O)c1ccc(S(=O)(=O)N2CCCc3ccccc32)cc1)c1nc2ccc(F)cc2s1`: the inhibition (at 10 µM unless noted) was 33.1% (inactive).
Same read-out and setting: the value for `O=C(N/N=C/c1ccccc1O)C1CCCC1` was -5.6% (inactive).
In the case of `COc1ccc(N(C)S(=O)(=O)c2ccc3c(c2)CC(C)N3C(=O)C2CC2)c(OC)c1` (stereo not drawn), the inhibition (at 10 µM unless noted) is 10.4% (inactive).
Still for that read-out and setting: the value for `O=C(Nc1ccc(NC(=O)c2cccs2)cn1)c1ccco1` was -12.5% (inactive); that for `O=C(Nc1ccnc(-c2ccncc2)n1)c1cccs1` was 37.8% (active); that for `O=C(Nc1ccccc1)c1ccc(NC(=O)c2cccs2)cc1` was 1.7% (inactive).
Same read-out and setting: the same measure for `COCC(=O)Nc1ccc(Br)cc1`: -1.1% (inactive); for `CN1CCN(NC(=O)Nc2ccc(Br)cc2)CC1`: 9.6% (inactive); for `CN1C(CC(=O)Nc2ccc(Br)cc2)c2ccccc2CC1(C)C` (stereo not drawn): 34.1% (active).
For the compound `CC(C)Sc1ncnc2c1cnn2-c1ccccc1`, where the note is “at 10 µM unless noted”, the inhibition is 13.3% (inactive).
On the same count and under the same terms, the same measure for `Cc1nonc1NC(=O)c1oc2ccccc2c1C`: 15.3% (inactive).
As to `COC(=O)c1ccccc1SC1CC(=O)N(c2cccc(C)c2)C1=O` (stereo not drawn), the inhibition is, setting by setting: (at 10 µM) 74.7% (active); (triplicate retest, at 20 µM) 89.6%.
As for `COC(=O)c1cc(C(=O)OC)cc(N2C(=O)CC(N3CCN(c4ccccc4)CC3)C2=O)c1` (stereo not drawn), the inhibition (at 10 µM unless noted) is 9.3% (inactive).
Same read-out and setting: the same measure for `Cc1cccc(N2C(=O)CC(SC(N)=Nc3ccccc3)C2=O)c1` (stereo not drawn): 3% (inactive).
Still for that read-out and setting: the value for `CC(=O)c1ccc(N2Cc3ccccc3C2)cc1` was 23% (inactive); that for `COC(=O)c1ccc(NC(=O)CSc2nncn2-c2cccnc2)cc1` was 12.6% (inactive).
Take `COc1ccc(/C=C2\SC(=S)N(CCCC(=O)NC3CCCC3)C2=O)cc1OC`: where the note is “at 10 µM unless noted”, the inhibition was 12.9% (inactive).
Same read-out and setting: the value for `Cc1ccc(SCC(=O)c2sc(-c3ccccc3)nc2C)cc1` was 30.2% (inactive).
Consider `Cc1nc(-c2ccccc2)sc1C(=O)/C=C/N(C)C`, for which the inhibition (at 10 µM unless noted) is 32.3% (active).
Consider `CN(C)/C=C/C(=O)c1ccccc1F`, for which the inhibition (at 10 µM unless noted) was 27.1% (inactive).
In the case of `CCCc1cc(=O)oc2c(C)c(OCC(=O)Nc3ccccn3)ccc12`, the inhibition (at 10 µM unless noted) is 16.1% (inactive).
Turning to `COc1cc(/C=C/C(=O)N2CCc3ccccc3C2)cc(OC)c1OC`, the inhibition (at 10 µM unless noted) was 10.3% (inactive).
On the same count and under the same terms, the same measure for `COc1ccc(OC)c(C(=O)NC(CC(N)=O)c2ccc(N3CCC(N4CCCCC4)CC3)c([N+](=O)[O-])c2)c1` (stereo not drawn): 11.6% (inactive); for `Cc1ccc(C)c(S(=O)(=O)n2cnc3ccccc32)c1`: 1.1% (inactive); for `Cc1ccc(S(=O)(=O)n2cnc3ccccc32)c(C)c1`: 40.9% (active).
Still for that read-out and setting: the value for `COc1ccc(S(=O)(=O)n2cnc3ccccc32)c(C)c1` was 2.2% (inactive).
On the same count and under the same terms, the value for `CC1CN(C(=O)c2cc(COc3c(F)cccc3F)on2)CCN1C` (stereo not drawn) was -3.5% (inactive); that for `Cc1ccc(CNC(=O)CCS(=O)(=O)c2ccc3c(c2)CC(C)N3C(=O)C2CC2)o1` (stereo not drawn) was 20.6% (inactive); that for `O=C(NC(=O)c1ccccc1)NC(=O)c1ccccc1` was -6% (inactive).
As for `N#C/C(=C/c1ccc(Cl)cc1)NC(=O)c1ccccc1`, where the note is “at 10 µM unless noted”, the inhibition is 43.3% (active).
The same measure, in the same setting: the same measure for `O=C(NCC1CCCO1)/C(=C/c1ccc(Cl)cc1)NC(=O)c1ccccc1` (stereo not drawn): 22.3% (inactive); for `O=C(Nc1ccccc1Cl)NC1(C(=O)N2CCOCC2)CCCCC1`: 7.4% (inactive); for `CC1CCC2(CC1)NC(=O)N(CC(=O)c1ccc3c(c1)OCO3)C2=O` (stereo not drawn): 9% (inactive).
On the same count and under the same terms, the same measure for `Cc1occc1C(=O)N/N=C/c1ccc(-c2cccc([N+](=O)[O-])c2)o1`: 11.5% (inactive).
Still for that read-out and setting: the value for `CC[C@H]1OC(=O)[C@H](C)[C@@H](O[C@H]2C[C@@](C)(OC)[C@@H](O)[C@H](C)O2)[C@H](C)[C@@H](O[C@@H]2O[C@H](C)C[C@H](N(C)C)[C@H]2O)[C@](C)(O)C[C@@H](C)[C@@H]2N[C@@H](COCCOC)O[C@H]([C@H]2C)[C@]1(C)O` was 75.2% (active); that for `CCn1c(SCc2cccc(C(=O)O)c2)nnc1-c1ccc(Cl)cc1` was 7.1% (inactive).
With `CCN1CCN(CCNC(=O)c2ccc(/C=C3/Sc4ccccc4N(Cc4cccc(C)c4)C3=O)cc2)CC1`, where the note is “at 10 µM unless noted”, the inhibition is 12.2% (inactive).
On to `CCN1/C(=C\c2ccc3ccccc3[n+]2CC)Sc2cc(C)ccc21`, for which the inhibition is 77.1% (active) (at 10 µM) and 81.9% (triplicate retest, at 20 µM).
As to `CCN1/C(=C/C(=S)Nc2ccccc2)Sc2ccccc21`, the inhibition (at 10 µM unless noted) is 27.1% (inactive).
With `CCN1/C(=C/c2ccc3ccc(C)cc3[n+]2CC)Sc2ccccc21`, the inhibition reads like this: (at 10 µM) 87.1% (active); (triplicate retest, at 20 µM) 107%.
Take `CCCN1CCn2c3c(c4cc(Br)ccc42)CCCC31` (stereo not drawn): the inhibition (at 10 µM unless noted) is 15.4% (inactive).
Still for that read-out and setting: the value for `CCN(C(=O)CN1C(=O)/C(=C/c2ccc(F)cc2)SC1=S)C1CCS(=O)(=O)C1` (stereo not drawn) was 4.8% (inactive); that for `COc1ccc(C(=O)N2CCCCC2C(=O)Nc2ccc(-n3nc(C)cc3C)cc2)o1` (stereo not drawn) was 8.7% (inactive); that for `Cc1snc(SCc2c(F)cccc2Cl)c1C#N` was 6.1% (inactive).
On to `CCC(=C/c1sc2ccc3ccccc3c2[n+]1C)/C=C1\Sc2ccc3ccccc3c2N1C`, for which the inhibition (at 10 µM unless noted) is 42.3% (active).
As to `COc1ccc(/C=N/Nc2ccccc2C(=O)O)cc1`, the inhibition (at 10 µM unless noted) is 10.9% (inactive).
With `CCNC(=O)Nc1ccc(S(=O)(=O)Nc2cnc(C)nc2C)cc1`, the inhibition (at 10 µM unless noted) was 18.5% (inactive).
Same read-out and setting: the value for `CCOc1ccccc1/C=N/Nc1nc2ccccc2o1` was 14.3% (inactive); that for `COc1ccccc1CCNC(=O)C1CCN(C(=O)/C=C/c2ccccc2)CC1` was 16.7% (inactive).

For the origin of these results see PubChem BioAssay AID2071 (Sanford-Burnham Center for Chemical Genomics, 2009).
